Among the data in PubChem BioAssay AID1961 (Sanford-Burnham Center for Chemical Genomics, 2009) are cell count and activation values, retold here.

Each structure is given as a SMILES string. “And” between values parts separate entries of the source, which are not always exact repeats. Equal entries are not always repeated. About 140 (0.048%) of roughly 290,000 compounds were called active.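 The calls were made as follows: active = activation above 40% with more than 50 cells counted in the well; inconclusive = wells holding fewer than 50 cells, flagged as toxic or sparse; inactive = the rest.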 Shown is part of a subset that was picked to be rich in actives.

The nature of assay [1]: selective activators of receptor GPR55 – imaging, U2OS cells, beta-arrestin-GFP redistribution, primary screen (AID 1961).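 Also: U2OS osteosarcoma cells stably expressing GPR55 and beta-arrestin-GFP.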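 As to activation: plate controls were DMSO negative control for no effect and LPI positive control for full effect.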 To be noted: measured here: cytotoxicity, cells analyzed, at 10 µM.
The target of assay [2] is G-protein coupled receptor 55 (Homo sapiens) (UniProt Q9Y2T6). The assay is described as above. To be noted: at 10 µM, stronger effect = higher value.
G-protein coupled receptor 55 (Homo sapiens), sequence (Q9Y2T6 whole entry, looked up): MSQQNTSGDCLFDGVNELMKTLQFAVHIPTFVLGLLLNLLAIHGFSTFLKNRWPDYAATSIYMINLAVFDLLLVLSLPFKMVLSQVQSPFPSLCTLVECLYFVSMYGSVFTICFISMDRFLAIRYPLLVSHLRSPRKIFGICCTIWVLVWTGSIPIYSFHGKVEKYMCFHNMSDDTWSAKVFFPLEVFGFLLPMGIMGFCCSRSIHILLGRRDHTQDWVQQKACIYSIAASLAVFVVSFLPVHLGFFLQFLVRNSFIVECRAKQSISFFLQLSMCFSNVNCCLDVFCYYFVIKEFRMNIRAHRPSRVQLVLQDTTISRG

In turn, `CCOC(=O)CS(=O)(=O)c1nc(-c2ccc(F)cc2)cc(C(F)(F)F)n1` gave a cell count in assay [1] of 353 cells. In addition, the activation in assay [2] was 16.3% (inactive).

With `O=C(O)c1cccc(CSc2nnc(-c3ccc(Cl)cc3)o2)c1`, the cell count in assay [1] was 424 cells. In addition, the activation in assay [2] is 0.2% (inactive).

`CCCOCC(O)COc1ccccc1C(=O)N1CCOCC1` (configuration not stated): in assay [1], the cell count came to 317 cells. Further, the activation in assay [2] is -0.2% (inactive).

For `COc1ccc(N2CCN(C(=O)c3cc(=O)c4ccc(C)cc4o3)CC2)cc1`, the cell count in assay [1] came to 331 cells. In addition, the activation in assay [2] was -0.2% (inactive).

Compound `O=[N+]([O-])c1ccc(N/N=C/c2sc(N3CCOCC3)nc2-c2ccccc2)c(S(=O)(=O)Nc2ccccc2Cl)c1` showed a cell count in assay [1] of 413 cells. The activation in assay [2] is 22.5% (inactive).

As to `c1ccc(-c2noc(CN3CCOCC3)n2)cc1`, the cell count in assay [1] was found to be 407 cells. Besides, the activation in assay [2] is 0.2% (inactive).

As to `O=C(Nc1ccc2c(c1)C(=O)OC2)c1ccc(F)cc1F`, the cell count in assay [1] is 353 cells. In addition, the activation in assay [2] was -0.2% (inactive).

Regarding `Cc1cccc2cc3c(N)c(C(=O)N4CCc5ccccc54)sc3nc12`, the cell count in assay [1] worked out at 347 cells. Moreover, the activation in assay [2] was 44.1% (active).

Take `CC(C)CC(=O)Nc1nnc(S(=O)(=O)N(C)Cc2ccco2)s1`: the cell count in assay [1] was found to be 342 cells. Besides, in assay [2], the activation is -0.2% (inactive).

In assay [1], `Cc1nn2c(N3CCCC3)c3c(nc2c1-c1ccccc1)CCC3` returned a cell count of 363 cells. The activation in assay [2] was 0% (inactive).

Turning to `COc1cc2c3nnc(-c4ccc(F)cc4)c-3cn(Cc3ccc(F)cc3)c2cc1OC`, the cell count in assay [1] turned out to be 348 cells. In assay [2], the activation was 16.9% (inactive).

Consider `Cc1ccccc1OCc1n(CC(=O)OC2CC(C)CCC2C(C)C)c2ccccc2[n+]1C` (configuration not stated), for which, in assay [1], the cell count is 276 cells and 236 cells. Moreover, the activation in assay [2] is 68% (active).

Consider `CCC(=O)Nc1ccc(OC)cc1OC`, for which the cell count in assay [1] amounted to 375 cells. In addition, the activation in assay [2] is -0.2% (inactive).

On to `CC1CCC(C(C)C)C(OC(=O)Cn2c(-c3ccc(Br)cc3)[n+](C)c3ccccc32)C1` (configuration not stated), for which the cell count in assay [1] was 411 cells and 208 cells. For the same compound, the activation in assay [2] is 103% (active) and 106% (active).

Compound `COc1ccc(CN2C(=O)c3cccc4cccc(c34)C2=O)cc1` had a cell count in assay [1] of 353 cells. The activation in assay [2] was -0.1% (inactive).

Compound `O=[N+]([O-])c1ccc(/C=C/C2=NN(c3ccccc3)C(c3ccco3)C2)cc1` (configuration not stated) gave a cell count in assay [1] of 311 cells. In addition, in assay [2], the activation is 120% (active).

`Cc1ccc(C(=O)N2CCN(c3ccccn3)CC2)cc1C`: in assay [1], the cell count was found to be 396 cells. Besides, in assay [2], the activation was -0.1% (inactive).

Regarding `CCCCSc1nnc2n(CCc3ccccc3)c(=O)c3c4c(sc3n12)COC(C)(C)C4`, in assay [1], the cell count was found to be 332 cells. Further, the activation in assay [2] was 58% (active).

The compound `O=C(NCc1ccccc1F)C1CCCN(C(=O)NC2CCCCC2)C1` (configuration not stated) came in with a cell count in assay [1] of 299 cells. The activation in assay [2] is -0.1% (inactive).

Take `CCOc1ccc(C=NCC(O)c2ccccc2)cc1` (configuration not stated): the cell count in assay [1] was 365 cells. In assay [2], the activation was -0.1% (inactive).

`CCOC(=O)Cn1c(CN2CCN(C(c3ccccc3)c3ccccc3)CC2)nc2c1c(=O)n(C)c(=O)n2C` showed a cell count in assay [1] of 284 cells. In addition, in assay [2], the activation is 0.3% (inactive).

`CCc1nnc2n1N=C(c1ccc(Cl)cc1Cl)CS2` registered a cell count in assay [1] of 325 cells. Besides, the activation in assay [2] is -0.1% (inactive).

With `Cc1sc2nc(CSc3nc4ccccc4c(=O)n3CCCN3CCOCC3)[nH]c(=O)c2c1C`, in assay [1], the cell count is 341 cells. Moreover, the activation in assay [2] is -0.1% (inactive).

The compound `CC(=O)c1c(C)[nH]c(C(=O)NCCc2c[nH]c3ccccc23)c1C` registered a cell count in assay [1] of 348 cells. Also, in assay [2], the activation is -0.1% (inactive).

For the compound `Cc1cccc(NS(=O)(=O)c2cc([N+](=O)[O-])ccc2C)n1`, in assay [1], the cell count came out at 419 cells. Further, in assay [2], the activation was -0.1% (inactive).

Compound `Cc1ccc(C(=O)NC(=S)/C=C2\N(C)c3ccccc3C2(C)C)cc1` showed a cell count in assay [1] of 272 cells. In addition, in assay [2], the activation was 0.2% (inactive).

Take `Cn1c(=O)c(=O)n(C)c2cc(S(=O)(=O)N3CCN(c4ccccc4F)CC3)ccc21`: the cell count in assay [1] is 328 cells. In assay [2], the activation was -0.1% (inactive).

For `Nc1c(-c2ccccc2)c(CSc2nc3ccccc3[nH]2)nn1-c1ccc(C(=O)O)cc1`, the cell count in assay [1] came out at 311 cells. Also, the activation in assay [2] was -0.2% (inactive).

With `CCOc1ccc2nc(SCC(=O)N3c4ccccc4Sc4ccccc43)c(C#N)cc2c1`, the cell count in assay [1] came to 304 cells. Also, the activation in assay [2] is 112% (active).

For the compound `CC(C)OCC(O)Cn1c(N2CCCC2)nc2c1c(=O)[nH]c(=O)n2C` (configuration not stated), the cell count in assay [1] was 350 cells. In addition, the activation in assay [2] is -0.2% (inactive).

With `CC1(C)CC(NC(=O)c2c(N)no[n+]2[O-])CC(C)(C)N1`, the cell count in assay [1] is 241 cells. Further, the activation in assay [2] was -0.3% (inactive).

In assay [1], `COc1cccc(CNC(=O)c2cccc(S(=O)(=O)N3CCN(C)CC3)c2)c1` came in with a cell count of 306 cells. Moreover, the activation in assay [2] was 0% (inactive).

As to `FC(F)(F)c1cc(C(F)(F)F)c2ccc(N/N=C/c3ccccc3)nc2n1`, the cell count in assay [1] was 408 cells. Besides, in assay [2], the activation was -0.3% (inactive).

In assay [1], `CCCc1cc(=O)n2[nH]c(C)c(-c3ccc(OC)cc3)c2n1` displayed a cell count of 417 cells. In addition, the activation in assay [2] was -0.1% (inactive).

On to `Cc1ccc(C)c2nc3sc(C(=O)N4CCCc5ccccc54)c(N)c3cc12`, for which, in assay [1], the cell count is 369 cells. In addition, the activation in assay [2] was 0.3% (inactive).

In turn, `CC1=NNC(=O)/C1=C\c1cn(-c2ccccc2)nc1-c1ccc(Cl)cc1` gave a cell count in assay [1] of 376 cells. Moreover, the activation in assay [2] is 30.2% (inactive).

In assay [1], `Cc1nnnn1/C(=C\c1ccccc1)C(=O)OCC(=O)NC(C)(C)C` registered a cell count of 301 cells. Also, the activation in assay [2] is -0.3% (inactive).

In the case of `Cc1cc(=O)[nH]c(SCC(=O)N2CCCCCC2)n1`, the cell count in assay [1] was 340 cells. In addition, the activation in assay [2] is 0% (inactive).

As for `CCS(=O)(=O)N1CCC(C(=O)N2CCc3ccccc3C2)CC1`, the cell count in assay [1] worked out at 361 cells. The activation in assay [2] is 0% (inactive).

`COc1cccc(C2/C(=C(\O)c3ccc4c(c3)OCCO4)C(=O)C(=O)N2CC2CCCO2)c1` (configuration not stated) came in with a cell count in assay [1] of 382 cells. The activation in assay [2] was 0.2% (inactive).

Turning to `CC1CCC(C(C)C)C(OC(=O)Cn2c(-c3ccccc3)[n+](C)c3ccccc32)C1` (configuration not stated), the cell count in assay [1] was 252 cells and 322 cells. Also, the activation in assay [2] was -0.3% (inactive).
